Where “and” joins values, the source holds several entries; their conditions need not be identical. Equal values may be shown once. Calls of active or inactive are those of the source. How the source made its calls: active means hit-call score of the fitted dose curve at least 0.9, where 1 is the maximum; inactive means score below 0.9.
Columns and labels:
[1] = read-out: Tissue Factor, F3 (gene 2152); test: BSK_CASM3C_TissueFactor: BioMAP Diversity Plus: CASM3C Assay for Tissue Factor Biomarker Activity (AID 2283052); conditions: primary human coronary artery smooth muscle cells; actives raise or lower the signal;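 further: cell surface tissue factor protein level read by ELISA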
[2] = read-out: Interferon-gamma inducible Protein 10 (IP10), CXCL10 (gene 3627); test: BSK_hDFCGF_IP10: BioMAP Diversity Plus: hDFCGF Assay for Interferon-gamma inducible Protein 10 (IP10) Biomarker Activity (AID 2283053); conditions: primary human foreskin fibroblasts; actives raise or lower the signal
Outline: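 IP-10 levels, quantified by ELISA, are taken from human foreskin fibroblast cultures 24 h after chemical treatment, with DMSO serving as negative control and baseline for bidirectional analysis.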

[3] = read-out: Urokinase-type plasminogen activator receptor (uPAR), PLAUR (gene 5329); test: BSK_CASM3C_uPAR: BioMAP Diversity Plus: CASM3C Assay for Urokinase-type plasminogen activator receptor (uPAR) Biomarker Activity (AID 2283054); conditions: primary human coronary artery smooth muscle cells; actives raise or lower the signal;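 further: cell-surface uPAR protein level quantified by ELISA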
[4] = read-out: Vascular cell adhesion molecule 1 (VCAM1), VCAM1 (gene 7412); test: BSK_CASM3C_VCAM1: BioMAP Diversity Plus: CASM3C Assay for Vascular cell adhesion molecule 1 (VCAM1) Biomarker Activity (AID 2283055); conditions: primary human coronary artery smooth muscle cells; actives raise or lower the signal;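 further: VCAM-1 protein level quantified by ELISA on the cells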
[5] = read-out: Collagen III, COL3A1 (gene 1281); test: BSK_hDFCGF_CollagenIII: BioMAP Diversity Plus: hDFCGF Assay for Collagen III Biomarker Activity (AID 2283056); conditions: primary human foreskin fibroblasts; actives raise or lower the signal
Outline: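 Human foreskin primary fibroblasts were exposed to test chemicals for 24 h, after which collagen III was quantified by ELISA. Activity was fitted bidirectionally against DMSO as negative control and baseline.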

[6] = read-out: Epidermal growth factor receptor (EGFR), EGFR (gene 1956); test: BSK_hDFCGF_EGFR: BioMAP Diversity Plus: hDFCGF Assay for Epidermal growth factor receptor (EGFR) Biomarker Activity (AID 2283057); conditions: primary human foreskin fibroblasts; actives raise or lower the signal
Outline: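 Measured by ELISA: EGFR levels on primary human foreskin fibroblasts 24 h after chemical treatment, analysed relative to DMSO with bidirectional fitting.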

[7] = read-out: Interleukin-8 (IL8), CXCL8 (gene 3576); test: BSK_hDFCGF_IL8: BioMAP Diversity Plus: hDFCGF Assay for Interleukin-8 (IL8) Biomarker Activity (AID 2283058); conditions: primary human foreskin fibroblasts; actives raise or lower the signal
Outline: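 hDFCGF human dermal fibroblasts; 24 h chemical exposure; IL-8 by ELISA; bidirectional curve fit vs DMSO baseline; gain or loss of signal scored.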

[8] = BSK_hDFCGF_Proliferation: Cell Proliferation Assessment in the BioMAP Diversity Plus: hDFCGF Assay (AID 2283059); conditions: primary human foreskin fibroblasts;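 further: curves fitted for both rise and fall of signal versus DMSO baseline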
Outline: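 Total protein read at 560 nm after 0.1% SRB staining of TCA-fixed human skin fibroblasts, […]. Activity is fitted in both directions relative to DMSO as baseline.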

[9] = read-out: Macrophage colony-stimulating factor (MCSF), CSF1 (gene 1435); test: BSK_hDFCGF_MCSF: BioMAP Diversity Plus: hDFCGF Assay for Macrophage colony-stimulating factor (MCSF) Biomarker Activity (AID 2283060); conditions: primary human foreskin fibroblasts; actives raise or lower the signal
Outline: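 Human foreskin primary fibroblasts were treated with test chemical for 24 h, and M-CSF was then measured by ELISA. Data were fitted bidirectionally against DMSO as the negative control and activity baseline.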

[10] = BSK_hDFCGF_SRB: Viability Assessment in the BioMAP Diversity Plus: hDFCGF Assay (AID 2283061); conditions: primary human foreskin fibroblasts;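 further: cells exposed to compound for 24 h before the read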
Outline: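 Human foreskin primary fibroblasts were treated with compound and assessed 24 h after dosing. Total protein was measured by sulforhodamine B staining (0.1% SRB after 10% TCA fixation, 560 nm read) as a cytotoxicity marker, with bidirectional fitting against DMSO baseline.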

[11] = read-out: Monokine induced gamma interferon (MIG), CXCL9 (gene 4283); test: BSK_hDFCGF_MIG: BioMAP Diversity Plus: hDFCGF Assay for Monokine induced gamma interferon (MIG) Biomarker Activity (AID 2283063); conditions: primary human foreskin fibroblasts; actives raise or lower the signal
Outline: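 ELISA read-out of MIG from primary human dermal fibroblasts 24 h post-dosing. Gain or loss of signal fitted bidirectionally, DMSO as baseline.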

[12] = read-out: Matrix Metallopeptidase 1 (MMP1), MMP1 (gene 4312); test: BSK_hDFCGF_MMP1: BioMAP Diversity Plus: hDFCGF Assay for Matrix Metallopeptidase 1 (MMP1) Biomarker Activity (AID 2283064); conditions: primary human foreskin fibroblasts; actives raise or lower the signal
Outline: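 hDFCGF primary fibroblasts (human foreskin); chemical added; 24 h; MMP1 by ELISA; bidirectional fit vs DMSO.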

[13] = read-out: Vascular cell adhesion molecule 1 (VCAM1), VCAM1 (gene 7412); test: BSK_hDFCGF_VCAM1: BioMAP Diversity Plus: hDFCGF Assay for Vascular cell adhesion molecule 1 (VCAM1) Biomarker Activity (AID 2283065); conditions: primary human foreskin fibroblasts; actives raise or lower the signal;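 on AC50: VCAM-1 protein level quantified by ELISA after 24 h chemical exposure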
Outline: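 Primary human foreskin fibroblasts (hDFCGF system) were dosed with chemical and VCAM-1 was measured by ELISA 24 h later. Bidirectional curve fitting used DMSO as negative control and activity baseline.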

[14] = read-out: Plasminogen activator inhibitor-1 (PAI1), SERPINE1 (gene 5054); test: BSK_hDFCGF_PAI1: BioMAP Diversity Plus: hDFCGF Assay for Plasminogen activator inhibitor-1 (PAI1) Biomarker Activity (AID 2283066); conditions: primary human foreskin fibroblasts; actives raise or lower the signal
Outline: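 PAI-1 levels, determined by ELISA, served as the endpoint in human foreskin fibroblast cultures exposed to compound for 24 h, with DMSO as baseline.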

[15] = read-out: Intercellular Adhesion Molecule 1 (ICAM1), ICAM1 (gene 3383); test: BSK_KF3CT_ICAM1: BioMAP Diversity Plus: KF3CT Assay for Intercellular Adhesion Molecule 1 (ICAM1) Biomarker Activity (AID 2283067); conditions: primary human keratinocytes with fibroblasts; actives raise or lower the signal
Outline: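 Human keratinocyte plus foreskin fibroblast primary co-culture was exposed to chemical for 24 h. ICAM-1 was then quantified by ELISA, and the data were fit bidirectionally against DMSO as the negative control and baseline.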

[16] = read-out: Interferon-gamma inducible Protein 10 (IP10), CXCL10 (gene 3627); test: BSK_KF3CT_IP10: BioMAP Diversity Plus: KF3CT Assay for Interferon-gamma inducible Protein 10 (IP10) Biomarker Activity (AID 2283068); conditions: primary human keratinocytes with fibroblasts; actives raise or lower the signal
Outline: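 Human keratinocyte plus foreskin fibroblast primary co-culture exposed to test chemical for 24 h; IP-10 measured by ELISA. Concentration-response fitted bidirectionally against DMSO control as baseline.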

[17] = read-out: Interleukin-1 alpha (IL1a), IL1A (gene 3552); test: BSK_KF3CT_IL1a: BioMAP Diversity Plus: KF3CT Assay for Interleukin-1 alpha (IL1a) Biomarker Activity (AID 2283070); conditions: primary human keratinocytes with fibroblasts; actives raise or lower the signal
Outline: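 Chemicals were dosed onto co-cultured human keratinocytes and foreskin fibroblasts, IL-1a was quantified by ELISA at 24 h, and activity was fitted in both directions relative to DMSO controls.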

[18] = read-out: TIMP metallopeptidase inhibitor 2 (TIMP2), TIMP2 (gene 7077); test: BSK_KF3CT_TIMP2: BioMAP Diversity Plus: KF3CT Assay for TIMP metallopeptidase inhibitor 2 (TIMP2) Biomarker Activity (AID 2283071); conditions: primary human keratinocytes with fibroblasts; actives raise or lower the signal
Outline: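 Keratinocyte–fibroblast co-culture, 24 h exposure; TIMP-2 ELISA, DMSO-normalised bidirectional fit. Parallel SRB (0.1%, TCA-fixed, 560 nm) total-protein staining gauges cytotoxicity.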

[19] = BSK_KF3CT_SRB: Viability Assessment in the BioMAP Diversity Plus: KF3CT Assay (AID 2283069); conditions: primary human keratinocytes with fibroblasts;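 further: fitted for both signal gain and loss against DMSO baseline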
Outline: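 Keratinocytes co-cultured with foreskin fibroblasts (human primary); chemical added, 24 h; fix 10% TCA, stain 0.1% SRB, A560. Bidirectional fit vs DMSO.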

[20] = read-out: TIMP metallopeptidase inhibitor 1 (TIMP1), TIMP1 (gene 7076); test: BSK_hDFCGF_TIMP1: BioMAP Diversity Plus: hDFCGF Assay for TIMP metallopeptidase inhibitor 1 (TIMP1) Biomarker Activity (AID 2283062); conditions: primary human foreskin fibroblasts; actives raise or lower the signal
Outline: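 Primary human foreskin fibroblasts in the hDFCGF system were dosed with compound for 24 h, then TIMP-1 was measured by ELISA. Activity was fitted bidirectionally relative to DMSO control; parallel SRB staining assessed cytotoxicity.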

Measured: AC50

CCCCCCOC(=O)c1ccccc1O
inactive: [1] | [3] | [4] | [6] | [15] | [16] | [17] | [18]
active: [2] 38.1 µM and 40.6 µM | [5] 24.5 µM and 16.9 µM | [7] 36.9 µM and 42.9 µM | [8] 15.1 µM and 14.2 µM | [9] 34.8 µM and 35.1 µM | [10] 40 µM and 44.8 µM | [11] 18.2 µM and 21.3 µM | [12] 35.8 µM | [13] 33.1 µM and 35.3 µM | [14] 39.3 µM and 39.6 µM

O=C(O)C(F)(F)C(F)(F)C(F)F
not listed: [20]
inactive: all other assays above

FC(F)(F)C(F)(F)C(F)(F)C(F)(F)C(F)(F)C(F)(F)C(F)(F)C(F)(F)F
not listed: [19] | [20]
inactive: all other assays above

CCc1ccc(C(c2ccc(CC)cc2)C(Cl)Cl)cc1
inactive: [3] | [4] | [6] | [7] | [15]
active: [1] 5.97 µM | [2] 26.2 µM | [5] 20 µM | [8] 4.45 µM | [9] 26 µM | [10] 13.8 µM | [11] 31.8 µM | [12] 30.1 µM | [13] 14.2 µM | [14] 12.3 µM | [16] 13.6 µM | [17] 20 µM | [18] 13 µM

CCCCCCCOC(=O)c1ccccc1C(=O)OCCCCCCC
not listed: [20]
inactive: all other assays above

CC(CCl)OP(=O)(OC(C)CCl)OC(C)CCl (stereo not given)
active: [14] 0.0159 µM
not listed: [19]
inactive: all other assays above

CS(C)(=O)=O
not listed: [19]
inactive: all other assays above

CCN(CC)c1ccc2c(C)cc(=O)oc2c1
active: [8] 24 µM | [13] 30.5 µM
not listed: [19] | [20]
inactive: all other assays above

FC(F)(Br)C(F)(F)C(F)(F)C(F)(F)C(F)(F)C(F)(F)Br
not listed: [19] | [20]
inactive: all other assays above

CCCCCCCCCCCCCCCC[N+](C)(C)Cc1ccccc1
inactive: [6]
active: [1] 7.36 µM | [2] 2.56 µM | [3] 7.8 µM | [4] 4.2 µM | [5] 0.666 µM | [7] 3.86 µM | [8] 0.59 µM | [9] 1.97 µM | [10] 5.13 µM | [11] 3.62 µM | [12] 4.17 µM | [13] 1.91 µM | [14] 1.52 µM | [15] 6.06 µM | [16] 3.64 µM | [19] 5.1 µM | [17] 3.72 µM | [18] 1.9 µM

Reference: PubChem BioAssay (EPA / NIEHS)
